Screens: PubChem, National Center for Advancing Translational Sciences (NCATS)
In the library only some 1.5% were active in any assay of this set; here they are far more common.
BLM inh: inhibitors of human Bloom syndrome helicase BLM; P54132; recombinant BLM DNA unwinding, fluorescence dequenching; Potency, µM (series often up to 56.1 µM), without a hit: top-dose activity change, negative = inhibition, most hits filed as inhibitors; actives 0.2% (n = 350,000); AID 2528;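 also: potency is read from the fitted curve at half-maximal effect; plate controls were vehicle for no effect and no enzyme for full effect; nearly all actives have a fitted effect of over 35% in size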
PI5P4Ka inh: blocks human PI5P4K alpha kinase activity; P48426; PI5P4Kalpha enzyme, ADP-Glo luminescence, 60 min; hits give low values; max response, %; actives 1.2% (n = 330,000); AID 652105; active = max response of -50% or lower; inconclusive = between -30% and -50%; inactive = -30% or higher; also: value at the top dose of about 77 µM
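Luminescence from ADP-Glo served as readout of PI5P4Kalpha activity in a qHTS format. Reaction: enzyme, substrate, compound, ATP at 5 microM final, 60 min at RT.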
APE1 inh-1: APE1 (human) endonuclease inhibition. recombinant APE1, TAMRA/BHQ-2 abasic DNA cleavage fluorescence. Potency, µM (titrated, usually from 65.8 µM), for inactives: at the highest dose activity change, negative = inhibition, hits mostly inhibitors. actives 0.35% (n = 350,000). AID 2517;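 also: potency is read from the fitted curve at half-maximal effect; plate controls were vehicle for no effect and reference inhibitor for full effect; nearly all actives have a fitted effect of over 55% in size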
Target sequence (P27695 whole entry, looked up): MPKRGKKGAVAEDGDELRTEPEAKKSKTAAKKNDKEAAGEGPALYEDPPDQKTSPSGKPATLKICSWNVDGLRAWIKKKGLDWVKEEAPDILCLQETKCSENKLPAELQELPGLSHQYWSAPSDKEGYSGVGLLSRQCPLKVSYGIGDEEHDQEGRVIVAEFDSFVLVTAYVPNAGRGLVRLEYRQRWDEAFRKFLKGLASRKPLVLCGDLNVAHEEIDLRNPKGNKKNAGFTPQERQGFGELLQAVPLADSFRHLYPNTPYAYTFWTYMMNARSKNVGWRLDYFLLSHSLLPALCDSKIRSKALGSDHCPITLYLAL
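0.75 nM APE1 + cpd, 15 min RT; start w/ 50 nM TAMRA/BHQ-2 THF-abasic dsDNA; kinetic fluor 525/598 nm ×3 reads @60 s; Δ(read3−read1); normalized to DMSO and NSC13755 control wells.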
RECQ1 inh: RECQ1 (human) helicase inhibition; P46063; RECQ1 DNA unwinding, red fluorescence kinetic read; Potency, µM (highest dose often 57.3 µM), for inactives: at the highest dose activity, negative = inhibition, usual class: inhibitors; actives 0.54% (n = 240,000);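 also: potency is read from the fitted curve at half-maximal effect; plate controls were vehicle for no effect and no enzyme for full effect; nearly all actives have a fitted effect of over 30% in size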
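50 nM RECQ1T1 preincubated 15 min with compound in Tris pH 8.0 buffer with MgCl2, DTT, Tween-20 and 2.5 ug/ml poly(dI-dC); started with 200 nM TAMRA/BHQ-2 forked duplex and 2 mM ATP. Unwinding read as fluorescence (525/598 nm), two reads 2 h apart.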
FEN1 inh: inhibitors of human flap endonuclease 1; P39748; Recombinant FEN1 flap cleavage, fluorescence, 15 min; Potency, µM (doses to about 114 µM), for inactives: top-dose activity change, negative = inhibition, actives largely listed as inhibitors; actives 0.35% (n = 390,000); AID 588795; also: potency is read from the fitted curve at half-maximal effect; nearly all actives have a fitted effect of over 65% in size
Target sequence (P39748 whole entry, looked up): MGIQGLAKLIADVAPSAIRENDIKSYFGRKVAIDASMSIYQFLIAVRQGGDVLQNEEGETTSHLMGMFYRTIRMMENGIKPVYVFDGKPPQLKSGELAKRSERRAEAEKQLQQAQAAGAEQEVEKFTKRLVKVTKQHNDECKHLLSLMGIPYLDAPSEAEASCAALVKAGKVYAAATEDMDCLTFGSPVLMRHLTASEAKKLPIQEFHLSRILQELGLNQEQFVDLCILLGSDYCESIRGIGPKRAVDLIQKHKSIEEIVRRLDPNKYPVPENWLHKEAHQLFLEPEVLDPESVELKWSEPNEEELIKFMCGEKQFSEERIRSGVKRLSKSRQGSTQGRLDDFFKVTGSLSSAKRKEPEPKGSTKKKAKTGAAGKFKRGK
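FEN1 at 10 nM, compound pretreatment for 15 min (room temperature), 50 nM final substrate to initiate; endpoint reads at 0 and 15 min; DMSO-only plates used as vehicle background.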
GCN5L2 inh: GCN5L2 (KAT2A) acetyltransferase inhibition | Q92830 | GCN5L2 HAT assay, ThioGlo1 CoA-SH fluorescence | Potency, µM (series often up to 58.9 µM), without a hit: top-dose activity change, negative = inhibition, actives largely listed as inhibitors | actives 0.21% (n = 390,000); also: potency is read from the fitted curve at half-maximal effect
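GCN5L2 (20nM final) in 50mM HEPES, 0.1mM EDTA pH 7.5, 0.01% Tween-20 was preincubated 15 min at room temperature with compound, then given ThioGlo1 (50uM), H3(1-25) peptide (75uM) and acetyl-CoA (70uM); CoA-thiol fluorescence (Ex340/Em540) was read at 0 and 20 min.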
APE1 dye cs: DNA dye displacement counter-screen activity. shares compounds with APE1 inh-1. DNA fluorescent dye displacement counterscreen, fluorescence. Potency, µM (titrated, usually from 28.5 µM), for inactives: at the top dose activity change, negative = inhibition, most hits filed as inhibitors. actives 7% (n = 480). AID 2564;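 also: loss of thiazole orange fluorescence as the dye is displaced from duplex DNA; potency is read from the fitted curve at half-maximal effect; 0% = ThO with dsDNA and no compound and -100% = ThO without dsDNA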
EndoIV counter: counter-screen for APE1 inhibitors: inhibitors of E. coli endonuclease IV | shares compounds with APE1 inh-1 | E. coli Endo IV, fluorogenic AP-site DNA cleavage | Potency, µM (titrated, usually from 27.1 µM), inactives show at the top dose activity change, negative = inhibition, usual class: inhibitors | actives 4% (n = 560);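 also: potency is read from the fitted curve at half-maximal effect; plate controls were uninhibited enzyme wells for no effect and no enzyme buffer wells for full effect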
APE1 inh-2: confirmation of inhibitors of human APE1 endonuclease; shares compounds with APE1 inh-1; purified APE1, fluorogenic abasic-site DNA cleavage; Potency, µM (doses to about 57.1 µM), without a hit: top-dose activity change, negative = inhibition, usual class: inhibitors; actives 44% (n = 750); also: potency is read from the fitted curve at half-maximal effect; nearly all actives have a fitted effect of over 30% in size
APE1 FP: displaces DNA from human APE1 in FP assay | shares compounds with APE1 inh-1 | APE1 binding to TAMRA-labelled double-stranded DNA, fluorescence polarization displacement | Potency, µM (highest dose often 28.5 µM), inactives show at the top dose activity, negative = inhibition, most hits filed as inhibitors | actives 7% (n = 480) | AID 2573; also: potency is read from the fitted curve at half-maximal effect
Active calls of the source: *; i = inactive; ? = inconclusive; · = no result given; [ ] = remark or other dose. Unless noted, calls follow the shape of the dose curve; as a rule, active = well fitted curve in the direction sought with a large enough effect; inconclusive = small, poorly fitted or top-dose-only effect, or another doubt; inactive = no such curve, though single readings can be large; an effect the other way counts as inactive or inconclusive. Unless noted, % is scaled to controls: 0 for no effect and ±100 for the full control effect.

SMILES	BLM inh	PI5P4Ka inh	APE1 inh-1	RECQ1 inh	FEN1 inh	GCN5L2 inh	APE1 inh-2	others
Cc1c(Cn2cnc3c(cnn3C(C)(C)C)c2=O)cccc1C(F)(F)F	·	·	-2%	·	5%	·	·
CCN(c1ccc(NC(=O)COC(=O)c2ccc([N+](=O)[O-])o2)cc1)C(C)C	·	-1	-8%	·	-4%	1%	·
C=C(C)C(=O)OCCCCCCOc1ccc(C(=O)O)cc1	-16%	·	-3%	-4%	-4%	1%	?
Cc1ccc(CNC(=O)Cc2ccc(-n3cccc3)cc2)cc1	-6%	-4	-1%	-2%	-2%	1%	·
Cn1c(CO)cnc1S(=O)(=O)Cc1c(Cl)cccc1Cl	-2%	3	38%	·	-7%	15%	·
O[C@@H]1CN(C2CCN(Cc3ccccc3)CC2)CC[C@H]1N1CCCCCC1	·	4	·	·	22%	·	·
CNc1oc(-c2cccc(Br)c2)nc1C#N	·	·	25%	·	·	·	·
Cc1nc(C(=O)Nc2cc(Cl)ccc2Cl)nn1-c1cc(OC(C)C)c(Cl)cc1Cl	-6%	-3	-7%	-9%	-13%	-2%	·
Cn1c(=NC(=O)c2ccccc2[N+](=O)[O-])sc2cc(S(C)(=O)=O)ccc21	-1%	52	13%	-1%	0%	4%	·
COc1ccc2nc(N3CCCCC3)c(C#N)cc2c1	-9%	5	-3%	-3%	-20%	-11%	?
CCn1c(SCC(=O)N2c3ccccc3Sc3ccccc32)nnc1-c1ccco1	0%	·	-2%	-4%	-14%	-6%	·
CC(=O)OC[C@H]1O[C@@H](O/N=C(\C)CCN2CCc3nc(-c4ccccc4)c(-c4ccccc4)cc3C2)[C@H](OC(C)=O)[C@@H](OC(C)=O)[C@H]1OC(C)=O	1%[12.4 µM]	·	-8%[12.4 µM]	i[11.5 µM]	·	·	·
CO/N=C(\C(=O)N[C@@H]1C(=O)N2C(C(=O)O)=C(COC(C)=O)CS[C@@H]12)c1csc(N)n1	-10%	·	·	-2%[25.9 µM]	·	0%	28µM*	APE1 dye cs=-6%[57.1 µM];EndoIV counter=23%[57.1 µM];APE1 FP=-12%[57.1 µM]
COC(=O)CC[C@@H](C(=O)O)N1C(=O)c2ccccc2C1=O	1%	2	-1%	-7%	1%	?	·
COc1cc(OC)c(C2CC(=O)N3CN(c4ccccc4)CSC3=C2C#N)cc1OC (stereo not drawn)	-5%	·	-6%	8%	-1%	?	·
Nc1ccc(-c2nc3ccccc3o2)cc1	1%	-2	73%	·	3%	2%	·
O=C1c2ccccc2C(=O)c2c([N+](=O)[O-])ccc(O)c21	-9%	?	28µM*	4%	?	-2%	14µM*	APE1 dye cs=?;EndoIV counter=-4%;APE1 FP=-19%
Cc1ccc(NCc2n[nH]c(=S)n2Cc2ccccc2)cc1Cl	-14%	-3	4%	i	1%	-30%	·
N#CC1=C(N)SC(N)=C(C#N)C1c1ccoc1	?	·	?	-14%	·	?	·
CCCc1cc2c(=O)c(-c3nc4ccccc4s3)c(COCC(=O)O)oc2cc1O	?	-74*	-1%	0%	-4%	-18%	·
COc1ccc(C(=O)N=c2nc(-c3ccccc3)n(-c3ccccc3)s2)cc1	·	·	·	·	10%	·	·
CS(=O)(=O)N1CCN(c2nc(-c3cccs3)nc3ccccc23)CC1	·	·	·	·	-8%	·	·
Cc1ccc(C(=O)O)cc1-n1c(C)cc(C=O)c1C	-4%	-2	?	i	-15%	-3%	?
